Data on 20 compounds can be found in PubChem BioAssay.

A short description of test [1]: antimalarial activity against Dd2 strain (AID 2302;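 active = growth inhibition above 50% at the single 2 µM test dose, taken to imply half-maximal potency below 2 µM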;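 also: 0% = DMSO untreated growth and 100% = chloroquine plus artemisinin killed control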). As to conditions: P. falciparum Dd2 in RBCs, LDH growth readout, 72 h; at 2 µM; stronger effect = higher value.
Test [2] in a line: human hepatoma cell viability loss – ATP luminescence, cytotoxicity control for P. falciparum antimalarial project, primary screen (AID 2303;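 active = inhibition above 50%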;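 also: 0% = DMSO wells and 100% = digitonin-killed cells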). Conditions: HepG2 viability, 24-48 h, at 10 µM, stronger effect = higher value.
Test [3] deals with L-lactate dehydrogenase (Plasmodium falciparum (isolate CDC / Honduras)) (UniProt Q27743). In words: PfLDH activity inhibition – cell lysate, 3D7 strain, counter-screen for P. falciparum growth inhibition project (AID 2304).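 Also: 0% = vehicle and 100% = reference inhibitor.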 Conditions: P. falciparum 3D7 crude extract, LDH APAD/NBT absorbance; at 2 µM; stronger effect = higher value.
L-lactate dehydrogenase (Plasmodium falciparum (isolate CDC / Honduras)), sequence (Q27743 whole entry, looked up): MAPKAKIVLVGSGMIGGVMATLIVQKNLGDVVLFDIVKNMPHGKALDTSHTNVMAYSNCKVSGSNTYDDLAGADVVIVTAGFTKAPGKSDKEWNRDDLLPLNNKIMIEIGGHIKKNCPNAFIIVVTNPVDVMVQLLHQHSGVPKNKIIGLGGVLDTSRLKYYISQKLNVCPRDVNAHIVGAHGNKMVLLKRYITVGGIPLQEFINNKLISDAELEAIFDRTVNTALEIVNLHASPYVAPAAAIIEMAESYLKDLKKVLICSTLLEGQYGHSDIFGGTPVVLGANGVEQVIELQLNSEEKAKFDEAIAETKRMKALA
Test [4] can be described thus: inhibition of 3D7 malaria parasite growth – strain 3D7 (AID 2306).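 Also: 0% = DMSO wells and 100% = chloroquine plus artemisinin control wells.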 Conditions: P. falciparum 3D7 erythrocytic growth, LDH absorbance, 72 h; at 2 µM; stronger effect = higher value.
Test [5] has as its target Calcium-dependent protein kinase 1 (Plasmodium falciparum (isolate 3D7)) (UniProt P62344). The test can be described thus: PfCDPK1 kinase inhibitors, biochemical, TCAMS library (AID 1159585; cut-off not given, nearly all actives have IC50 up to about 0.98 µM;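 also: inhibitors leave more ATP so luminescence rises with inhibition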). Conditions: recombinant PfCDPK1, Kinase-Glo ATP depletion luminescence. (In general: Kinase-Glo measures the ATP left after a reaction by luminescence.)
The target of test [6] is Plasmodium falciparum protein kinase 6 (PK6, PF3D7_1337100) (UniProt Q8IDW1). The test can be described thus: PfPK6 kinase inhibitors, biochemical, TCAMS library (AID 1159586). As to conditions: recombinant PfPK6, Kinase-Glo ATP depletion luminescence.
Plasmodium falciparum protein kinase 6 (PK6, PF3D7_1337100), sequence (Q8IDW1 1-305): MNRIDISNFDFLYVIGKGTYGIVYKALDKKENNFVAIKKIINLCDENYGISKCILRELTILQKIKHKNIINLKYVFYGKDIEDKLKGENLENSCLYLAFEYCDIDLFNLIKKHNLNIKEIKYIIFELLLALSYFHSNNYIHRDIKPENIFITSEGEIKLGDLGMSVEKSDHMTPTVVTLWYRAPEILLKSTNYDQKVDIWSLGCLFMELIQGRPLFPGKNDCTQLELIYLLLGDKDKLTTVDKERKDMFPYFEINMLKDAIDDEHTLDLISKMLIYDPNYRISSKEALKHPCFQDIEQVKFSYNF
Test [7] addresses Protein kinase 7 (PK7), Plasmodium falciparum 3D7 (PF3D7_0213400) (UniProt Q7YTF7). The test can be described thus: inhibition of Plasmodium PK7 catalytic activity – biochemical, TCAMS antimalarial set, Kinase-Glo luminescence (AID 1159587). Conditions: recombinant PfPK7, Kinase-Glo ATP depletion luminescence.
The target of test [8] is Calcium-dependent protein kinase 4 (Plasmodium falciparum (isolate 3D7)) (UniProt Q8IBS5). In words: PfCDPK4 kinase inhibitors, biochemical, TCAMS library (AID 1159588; cut-off not given, nearly all actives have IC50 up to about 0.91 µM). As to conditions: recombinant PfCDPK4, Kinase-Glo ATP depletion luminescence.
Calcium-dependent protein kinase 4 (Plasmodium falciparum (isolate 3D7)), sequence (Q8IBS5 whole entry, looked up): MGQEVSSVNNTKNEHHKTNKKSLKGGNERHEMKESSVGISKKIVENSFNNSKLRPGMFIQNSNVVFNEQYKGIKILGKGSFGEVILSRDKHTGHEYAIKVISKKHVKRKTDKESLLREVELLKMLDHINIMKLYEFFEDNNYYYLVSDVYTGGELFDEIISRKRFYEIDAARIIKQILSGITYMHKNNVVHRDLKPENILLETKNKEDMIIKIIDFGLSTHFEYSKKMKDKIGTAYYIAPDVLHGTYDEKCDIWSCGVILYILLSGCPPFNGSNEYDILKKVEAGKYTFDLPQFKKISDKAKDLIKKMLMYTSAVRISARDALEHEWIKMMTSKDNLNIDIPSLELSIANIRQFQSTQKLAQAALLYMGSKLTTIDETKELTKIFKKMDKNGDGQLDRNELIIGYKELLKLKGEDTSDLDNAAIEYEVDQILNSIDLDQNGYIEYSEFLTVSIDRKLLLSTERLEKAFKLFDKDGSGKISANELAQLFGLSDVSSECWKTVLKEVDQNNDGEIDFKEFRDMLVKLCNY

A number with no mark means an inactive call. For some of these results: Results with a measured potency or affinity are listed apart. Activity calls are given as the source filed them. Unless noted, no rule for the calls is given here.

Calcium-dependent protein kinase 1 (Plasmodium falciparum (isolate 3D7)), sequence (P62344 whole entry, looked up): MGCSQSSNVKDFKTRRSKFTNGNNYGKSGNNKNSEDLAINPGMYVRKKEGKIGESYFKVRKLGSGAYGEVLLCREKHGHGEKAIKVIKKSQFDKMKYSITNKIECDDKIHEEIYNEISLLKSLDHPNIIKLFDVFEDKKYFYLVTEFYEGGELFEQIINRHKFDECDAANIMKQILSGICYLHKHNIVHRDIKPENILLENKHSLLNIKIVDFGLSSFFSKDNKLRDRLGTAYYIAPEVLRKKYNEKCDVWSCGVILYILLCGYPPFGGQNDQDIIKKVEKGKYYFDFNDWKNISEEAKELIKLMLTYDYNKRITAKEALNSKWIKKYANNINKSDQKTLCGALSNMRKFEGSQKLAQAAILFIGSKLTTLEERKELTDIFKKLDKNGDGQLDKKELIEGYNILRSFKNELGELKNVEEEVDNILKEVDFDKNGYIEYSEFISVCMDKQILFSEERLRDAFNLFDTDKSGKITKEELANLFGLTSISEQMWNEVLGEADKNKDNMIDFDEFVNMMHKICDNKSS
Protein kinase 7 (PK7), Plasmodium falciparum 3D7 (PF3D7_0213400), sequence (Q7YTF7 1-343): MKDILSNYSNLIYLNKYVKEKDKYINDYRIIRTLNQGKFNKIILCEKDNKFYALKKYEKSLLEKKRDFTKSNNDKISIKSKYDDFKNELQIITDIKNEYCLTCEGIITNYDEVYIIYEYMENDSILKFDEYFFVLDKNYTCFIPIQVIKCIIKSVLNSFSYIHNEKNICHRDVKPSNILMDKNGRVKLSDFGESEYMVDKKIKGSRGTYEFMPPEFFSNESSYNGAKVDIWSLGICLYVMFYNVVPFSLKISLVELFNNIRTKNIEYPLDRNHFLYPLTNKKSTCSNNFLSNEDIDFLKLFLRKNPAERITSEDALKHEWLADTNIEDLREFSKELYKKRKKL

As for `OC1(C(F)(F)F)CC(c2ccccc2)=NN1c1nncc(-c2ccccc2)n1` (stereo not given), the growth inhibition was 3% in test [1] and 99% (active) in test [4]. The inhibition (commonly the change of the read-out against control, counted positive when it falls) in test [2] is -3%; in test [3], -5%. The result in test [5], in test [6], in test [7] and in test [8] was inactive.

For `CC(C)(C)OC(=O)N1CCC(C2CCN(C(=O)OC(C)(C)C)CC2)CC1`, the growth inhibition in test [1] is 28%; in test [4] it was 86% (active). Also, the inhibition in test [2] was -6%; in test [3], 1%. The outcome in test [5], in test [6], in test [7] and in test [8] was inactive.

Consider `COc1ccc(S(=O)(=O)N2CCCC(C)C2)cc1N1CCN(C(=O)c2ccc([N+](=O)[O-])o2)CC1` (stereo not given), for which the growth inhibition in test [1] was 4%; in test [4], 94% (active). The inhibition was -3% in test [2] and -2% in test [3]. Also, the result in test [5], in test [6], in test [7] and in test [8] was inactive.

For `O=C(Nc1cccc(CN2CCCN(Cc3cccc(Cl)c3)CC2)c1)c1ccc(-c2ccccc2)cc1`, the results for the growth inhibition in test [1] and in test [4] were 14% and 86% (active), respectively. The inhibition in test [2] is 44%; in test [3] it was 1%. The result in test [5], in test [6], in test [7] and in test [8] was inactive.

Turning to `CCN(CC)CCN(Cc1ccc(-c2ccc(C(F)(F)F)cc2)cc1)C(=O)Cn1c(CCc2ccc(F)cc2)nc(=O)c2ccccc21`, the growth inhibition in test [1] was 58% (active); in test [4], 97% (active). The inhibition is 42% in test [2] and -3% in test [3]. In addition, the result in test [5], in test [6], in test [7] and in test [8] was inactive.

`CS(=O)(=O)CCN(CCS(C)(=O)=O)Cc1ccc(-c2ccc3ncnc(Nc4ccc(OCc5cccc(F)c5)c(Cl)c4)c3c2)o1`: the growth inhibition in test [1] is 27%; in test [4], 90% (active). The inhibition in test [2] is -2%; in test [3], -3%. Also, the outcome in test [5], in test [6], in test [7] and in test [8] was inactive.

On to `CCN1CCC(N(Cc2ccc(-c3ccc(C(F)(F)F)cc3)cc2)C(=O)Cn2c(CCc3cccc(F)c3F)cc(=O)c3ccccc32)CC1`, for which the growth inhibition in test [1] and in test [4] was 94% (active) throughout. In addition, the inhibition in test [2] was 100% (active); in test [3] it was 3%. The result in test [5], in test [6], in test [7] and in test [8] was inactive.

Take `COc1cccc(CNC(=O)NC2CCN(c3ccnc(Nc4ccc(F)cc4)n3)C2)c1` (stereo not given): the growth inhibition in test [1] was 64% (active); in test [4], 94% (active). For the same compound, the inhibition in test [2] was 20%; in test [3], -7%. Further, the outcome in test [5], in test [6], in test [7] and in test [8] was inactive.

In the case of `Oc1ccc2[nH]c(-c3cccc(F)c3)nc2c1CN1CCC(O)(c2ccccc2)CC1`, the values for the growth inhibition in test [1] and in test [4] were 72% (active) and 97% (active), respectively. Also, the results for the inhibition in test [2] and in test [3] were 21% and -1%, respectively. In addition, the outcome in test [5], in test [6], in test [7] and in test [8] was inactive.

With `Cc1noc(C)c1-c1ccc2c(Nc3cccc4c3-c3ccccc3C4=O)c(C(=O)NCc3ccccc3I)cnc2c1`, the growth inhibition in test [1] and in test [4] was 99% (active) in each case. Moreover, the inhibition was 27% in test [2] and 2% in test [3]. Moreover, the outcome in test [5], in test [6], in test [7] and in test [8] was inactive.

As to `CN1CCC(NCc2ccc(-c3cccc(S(=O)(=O)NCCc4ccccn4)c3)cc2)CC1`, the values for the growth inhibition in test [1] and in test [4] were -8% and 84% (active), respectively. Further, the inhibition in test [2] is 42%; in test [3], -1%. The outcome in test [5], in test [6], in test [7] and in test [8] was inactive.

In the case of `Cc1sc2ncnc(Sc3nnc(N)s3)c2c1C`, the growth inhibition in test [1] was 100% (active); in test [4], 101% (active). Besides, the inhibition in test [2] was 9%; in test [3], -1%. Also, the result in test [5], in test [6], in test [7] and in test [8] was inactive.

`c1csc(-c2ccc3c(c2)CC(NCc2c[nH]c4cnccc24)C3)c1` (stereo not given): the growth inhibition in test [1] was 34%; in test [4], 100% (active). For the same compound, the inhibition was 9% in test [2] and -1% in test [3]. Besides, the result in test [5], in test [6], in test [7] and in test [8] was inactive.

For the compound `O=C1C(c2ccccc2)=C(Nc2ccc(OC(F)(F)F)cc2)c2ccccc21`, the growth inhibition in test [1] and in test [4] was 96% (active) each time. The inhibition in test [2] was 18%; in test [3] it was 1%. Further, the result in test [5], in test [6], in test [7] and in test [8] was inactive.

As to `O=C(/C=C/c1ccc(Cl)c(Cl)c1)N1CCC(CN2CCC(Cc3nc4ccccc4[nH]3)CC2)CC1`, the growth inhibition in test [1] was 95% (active); in test [4] it was 101% (active). Further, the inhibition is 34% in test [2] and -2% in test [3]. Moreover, the result in test [5], in test [6], in test [7] and in test [8] was inactive.

In the case of `CS(=O)(=O)c1cccc(-c2cnc3[nH]cc(-c4ccc(C(=O)O)cc4)c3c2)c1`, the growth inhibition in test [1] is 100% (active); in test [4], 99% (active). The inhibition in test [2] is 6%; in test [3], -2%. Further, the outcome in test [5], in test [6], in test [7] and in test [8] was inactive.

For `Fc1ccc2nc(-c3cccc(-c4ccc(CN5CCN(c6ccncc6)CC5)cc4)c3)[nH]c2c1`, the growth inhibition in test [1] is 67% (active); in test [4] it was 100% (active). Moreover, the inhibition in test [2] was 39%; in test [3], 0%. Besides, the result in test [5], in test [6], in test [7] and in test [8] was inactive.

For `COc1ccc(C(=O)NC(c2ccc(Cl)cc2Cl)c2cc(Cl)c3cccnc3c2O)cc1` (stereo not given), the growth inhibition was 48% in test [1] and 84% (active) in test [4]. The inhibition was 46% in test [2] and 2% in test [3]. For the same compound, the result in test [5], in test [6], in test [7] and in test [8] was inactive.

With `N#Cc1ccccc1C1CCN(C2CCC(Nc3cc(-c4cccnc4)ccn3)CC2)CC1` (stereo not given), the growth inhibition is 78% (active) in test [1] and 100% (active) in test [4]. In addition, the figures for the inhibition in test [2] and in test [3] were 38% and 5%, respectively. Also, the result in test [5], in test [6], in test [7] and in test [8] was inactive.

With `CCN1CCN(c2cc(C)c3cc(NC(=O)c4ccc([N+](=O)[O-])c(C)c4)ccc3n2)CC1`, the growth inhibition in test [1] was 39%; in test [4], 92% (active). Moreover, the inhibition was 8% in test [2] and -2% in test [3]. Besides, the result in test [5], in test [6], in test [7] and in test [8] was inactive.
